Experimental data: PubChem BioAssay AID651947 (Broad Institute, 2012)
Entries with a potency or affinity are not part of this list. Results filed as inconclusive are left out. The source made the active and inactive calls.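 Rule for the calls: active = luminescence drop in HepG2 cells whose fitted half-effect dose is at most twice the top valid dose; inconclusive = flat curve with 30 to 70% signal loss, or unreliable fit; inactive = the rest.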

Experiment: HepG2 hepatoma cell viability loss – plate reader, dry powder, cytotoxicity control, dose response (AID 651947)
Settings: ATP luminescence (CellTiter-Glo), 48 h, active compounds read low; at 26 µM unless noted

Row | SMILES | max activity
1 | Cc1ccc(-c2nnc(SCc3ccccn3)o2)cc1 | -42.6% [at 0.38 µM] (inactive)
2 | c1ccc(-c2nnc(SCc3ccncc3)o2)cc1 | -21.6% [at 0.38 µM] (inactive)
3 | c1ccc(-c2nnc(SC(c3ccccc3)c3ccccc3)o2)cc1 | -33% [at 0.8 µM] (inactive)
4 | Cc1cccc(-c2nnc(SCc3ccccc3)o2)c1 | -20.2% [at 0.38 µM] (inactive)
5 | FC(F)(F)c1cccc(CSc2nnc(-c3ccccc3)o2)c1 | -34.6% [at 1.6 µM] (inactive)
6 | c1ccc(CNc2nnc(-c3ccccc3)o2)cc1 | 25.5% [at 0.195 µM] (inactive)
7 | c1ccc(CSc2nnc(-c3cc4ccccc4o3)o2)cc1 | 34.2% [at 6 µM] (inactive)
8 | FC(F)(F)Oc1ccccc1-c1nnc(SCc2ccccc2)o1 | -9.41% [at 6 µM] (inactive)
9 | COCCOCCSc1nnc(-c2ccccc2)o1 | -8.39% [at 1.6 µM] (inactive)
10 | O=S(Cc1cn(-c2ccccc2)nn1)c1nnc(-c2ccc(Cl)cc2)o1 (stereo not given) | -41.8% [at 12 µM] (inactive)
11 | Cc1cccc(CSc2nnc(-c3ccccc3)o2)c1 | -51.5% [at 0.195 µM] (inactive)
12 | Fc1ccc(Cn2cc(CSc3nnc(C4CCC4)o3)nn2)cc1 | -41.8% [at 0.38 µM] (inactive)
13 | c1ccc(-c2nnc(SCC3CC3)o2)cc1 | 18.8% [at 0.38 µM] (inactive)
14 | FC(F)(F)c1ccccc1-c1nnc(SCc2ccccc2)o1 | 15.6% [at 1.6 µM] (inactive)
15 | CC(C)c1nnc(SCc2ccccc2)o1 | 28.6% [at 0.38 µM] (inactive)
16 | [O-][n+]1ccccc1CSc1nnc(-c2ccccc2)o1 | -47.8% [at 1.6 µM] (inactive)
17 | N#Cc1ccc(CSc2nnc(-c3ccccc3)o2)cc1 | -47.6% [at 3 µM] (inactive)
18 | FC1(F)CCN(CCSc2nnc(-c3ccccc3)o2)CC1 | -22.5% [at 1.6 µM] (inactive)

Row | SMILES | max activity
19 | Brc1cccc(-c2nnc(SCc3ccccn3)o2)c1 | -18% [at 1.6 µM] (inactive)
20 | Fc1ccc(CSc2nnc(-c3ccc(Cl)cc3)o2)cc1 | -47.5% [at 12 µM] (inactive)
21 | COCCSc1nnc(-c2ccccc2)o1 | 27.8% [at 0.195 µM] (inactive)
22 | O=C(Cc1ccccc1)C(C(=O)c1nnc(-c2ccccc2)o1)c1ccccc1 (stereo not given) | -29.7% (inactive)
23 | c1ccc(-c2nnc(SCc3cscn3)o2)cc1 | -61.2% [at 12 µM] (inactive)
24 | c1ccc(-c2nnc(SCc3cccnc3)o2)cc1 | 17.3% (inactive)
25 | FC(F)(F)CNCCSc1nnc(-c2ccccc2)o1 | -10% [at 12 µM] (inactive)
26 | FC(F)(F)Oc1cccc(-c2nnc(SCc3ccccc3)o2)c1 | -17.6% [at 0.195 µM] (inactive)
27 | c1ccc(-c2ccc(CSc3nnc(-c4ccccc4)o3)cc2)cc1 | -30.5% [at 0.38 µM] (inactive)
28 | Cc1cccc(CSc2nnc(-c3ccc(Cl)cc3)o2)n1 | 26% [at 0.38 µM] (inactive)
29 | FC(F)(F)Oc1ccc(-c2nnc(SCc3ccccc3)o2)cc1 | 21.1% [at 12 µM] (inactive)
30 | c1ccc(CSc2nnc(-c3ccncc3)o2)nc1 | -29.6% [at 6 µM] (inactive)
31 | Fc1ccccc1CSc1nnc(-c2ccccc2)o1 | -57.5% (inactive)
32 | O=S(Cc1ccccc1)c1nnc(-c2ccccc2)o1 (stereo not given) | -53.1% (inactive)
33 | COc1cccc(-c2nnc(SCc3ccccn3)o2)c1 | 26.5% [at 1.6 µM] (inactive)
34 | c1ccc(CSc2nnc(-c3ccco3)o2)cc1 | -42.4% [at 6 µM] (inactive)
35 | CS(=O)(=O)c1ccccc1CSc1nnc(-c2ccccc2)o1 | -12.5% [at 12 µM] (inactive)
